The supplement of paper PMC10849652
About 7,900 targets were measured; listed, in parts, are those with a hit and a random draw of the rest. About 0.6% of all pairs of compound and target were hits.

Legend:
Test in all cases: log2 fold change, soluble protein after heating vs DMSO (PISA); higher = thermal stabilisation; K562 cells, 10 uM, 30 min; active = over 0.2 and 3.5 SD of the protein, either way, in both replicates (recomputed)
erlotinib = compound: C#Cc1cccc(Nc2ncnc3cc(OCCOC)c(OCCOC)cc23)c1 [erlotinib]
How it was run: (§1)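 K562 cells (2×10^6 cells/mL) were treated with 10 μM compound for 30 min, and aliquots were heated for 3 min over 48°C-58°C. Pooled aliquots were extracted in PBS with 0.5% NP-40 at 4°C, and the supernatant after 21,000xg for 90 min was measured by TMTpro 16plex LC-MS/MS with channel sums equalised. Reported thermal stability, relative to control samples and from duplicates, is a log2 fold change.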

[1] = compound: C/C(=N\NC(=O)C1=CC(=CC=C1)S(=O)(=O)N2CCOCC2)/C3=C(C=CC(=C3)Cl)O
How it was run: as §1

[2] = compound: C1=CC(=C(C=C1Cl)C2=NC3=NC=CN=C3C(=N2)NC4=CC=NC=C4)F
How it was run: as §1

[3] = compound: C1=CC(=CC=C1C2=NC3=C(N2)C=C(C=C3)C(=O)N)OC4=CC=C(C=C4)Cl
How it was run: as §1

[4] = compound: C1=CC2=C(C=CC(=C2)/C=C\3/C(=O)NC(=NCC4=CC=CS4)S3)N=C1
How it was run: as §1

[5] = compound: C1=CC2=NC=CN=C2C=C1/C=C/3\C(=O)NC(=O)S3
How it was run: as §1

[6] = compound: C1=CC=C(C=C1)C2=NC(=C(N2)C3=CC=NC=C3)C4=CC(=C(C=C4)Cl)O
How it was run: as §1

[7] = compound: C1=CC=C2C(=C1)C3=NNC4=CC=CC(=C43)C2=O
How it was run: as §1

[8] = compound: C1CCN(C1)C(=O)NC2=CC=CC(=C2)NC3=NC=C(C(=N3)NCCC4=CN=CN4)Br
How it was run: as §1

[9] = compound: C1CN(CCC1(CC2=CC=C(C=C2)Cl)N)C3=NC=NC4=C3C=CN4
How it was run: as §1

IRAK-1-4 Inhibitor I = compound: C1COCCN1CCN2C3=CC=CC=C3N=C2NC(=O)C4=CC(=CC=C4)[N+](=O)[O-] [IRAK-1-4 Inhibitor I]
How it was run: as §1

ibrutinib = compound: C=CC(=O)N1CCC[C@@H](n2nc(-c3ccc(Oc4ccccc4)cc3)c3c(N)ncnc32)C1 [ibrutinib]
How it was run: as §1

[10] = compound: CC(=O)c1cnc2ccc(-c3cc(Cl)c(O)c(Cl)c3)nc2c1N[C@H]1CC[C@H](CN(C)C)CC1
How it was run: as §1

ralimetinib = compound: CC(C)(C)Cn1c(N)nc2ccc(-c3[nH]c(C(C)(C)C)nc3-c3ccc(F)cc3)nc21 [ralimetinib]
How it was run: as §1

[11] = compound: CC(C)(O)CC(=O)NCCn1ccc2ncnc(Nc3ccc(Oc4cccc(C(F)(F)F)c4)c(Cl)c3)c21
How it was run: as §1

[12] = compound: CC(C)C1=C2N=C(C=C(N2N=C1)NCC3=CC=CC=C3)NCCCCCCN
How it was run: as §1

[13] = compound: CC(C)C[C@@H](C=O)NC(=O)[C@H](CC(C)C)NC(=O)[C@H](CC(C)C)NC(=O)OCc1ccccc1
How it was run: as §1

pinometostat = compound: CC(C)N(C[C@H]1O[C@@H](n2cnc3c(N)ncnc32)[C@H](O)[C@@H]1O)[C@H]1C[C@@H](CCc2nc3cc(C(C)(C)C)ccc3[nH]2)C1 [pinometostat]
How it was run: as §1

[14] = compound: CC1=C(C(CC(=O)N1)C2=CC=C(C=C2)C(F)(F)F)C(=O)NC3=C(C=C4C(=C3)C=NN4)F
How it was run: as §1

[15] = compound: CC1=C(C2=C(C=C1)C(=O)C3=CC=CC=C3N2CCCN)C
How it was run: as §1

Measured: log2 fold change

CDK11B (UniProt P21127)
Chain of UniProt P21127 (P21127 whole entry, looked up): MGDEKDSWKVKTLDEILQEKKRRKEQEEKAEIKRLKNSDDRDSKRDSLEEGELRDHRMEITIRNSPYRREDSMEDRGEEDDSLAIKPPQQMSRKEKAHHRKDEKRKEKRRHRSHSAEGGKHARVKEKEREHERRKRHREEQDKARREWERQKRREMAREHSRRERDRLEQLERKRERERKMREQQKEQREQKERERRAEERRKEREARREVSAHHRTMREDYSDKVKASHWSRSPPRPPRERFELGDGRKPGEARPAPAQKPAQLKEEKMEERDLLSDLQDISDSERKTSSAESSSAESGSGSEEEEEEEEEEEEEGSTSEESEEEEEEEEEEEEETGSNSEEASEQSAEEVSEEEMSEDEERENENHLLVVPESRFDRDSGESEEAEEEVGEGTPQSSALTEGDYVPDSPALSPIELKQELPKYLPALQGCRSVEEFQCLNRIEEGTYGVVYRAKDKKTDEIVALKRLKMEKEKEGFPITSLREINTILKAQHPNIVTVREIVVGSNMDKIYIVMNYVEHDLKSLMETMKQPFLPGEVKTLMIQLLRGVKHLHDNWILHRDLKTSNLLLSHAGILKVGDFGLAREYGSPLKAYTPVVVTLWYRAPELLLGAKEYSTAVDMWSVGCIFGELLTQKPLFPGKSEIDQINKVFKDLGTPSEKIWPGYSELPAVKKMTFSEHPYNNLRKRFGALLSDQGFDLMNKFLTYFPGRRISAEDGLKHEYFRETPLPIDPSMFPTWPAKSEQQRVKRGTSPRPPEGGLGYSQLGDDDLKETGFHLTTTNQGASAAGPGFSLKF
active: [10] 2.34 | [15] -0.366
inactive: erlotinib 0.044 | [1] 0.006 | [2] -0.139 | [3] 0.063 | [4] 0.035 | [5] -0.033 | [6] -0.042 | [7] -0.049 | [8] -0.033 | [9] -0.058 | IRAK-1-4 Inhibitor I -0.151 | ibrutinib -0.026 | ralimetinib 0.04 | [11] -0.006 | [12] -0.116 | [13] 0.076 | pinometostat -0.11 | [14] -0.009

CHMP4C (UniProt Q96CF2)
Chain of UniProt Q96CF2 (Q96CF2 whole entry, looked up): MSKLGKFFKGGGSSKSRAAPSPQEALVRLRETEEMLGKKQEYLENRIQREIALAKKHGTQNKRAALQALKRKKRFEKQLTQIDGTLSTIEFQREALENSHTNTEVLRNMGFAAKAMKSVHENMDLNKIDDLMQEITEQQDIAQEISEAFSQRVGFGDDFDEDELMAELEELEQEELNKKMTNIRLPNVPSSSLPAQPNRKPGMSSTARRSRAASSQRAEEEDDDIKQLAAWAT
active: [2] 0.476
inactive: erlotinib 0.036 | [1] 0.06 | [3] -0.025 | [4] 0.054 | [5] 0.134 | [6] -0.064 | [7] -0.043 | [8] 0.058 | [9] 0.034 | IRAK-1-4 Inhibitor I 0.097 | ibrutinib -0.022 | [10] -0.028 | ralimetinib -0.087 | [11] -0.018 | [12] -0.099 | [13] 0.039 | pinometostat -0.095 | [14] 0.021 | [15] -0.019

CCAR1 (UniProt Q8IX12)
inactive: erlotinib 0.052 | [1] 0.057 | [2] -0.002 | [3] 0.014 | [4] 0.071 | [5] 0.039 | [6] -0.021 | [7] 0.024 | [8] 0.027 | [9] -0.085 | IRAK-1-4 Inhibitor I 0.002 | ibrutinib 0.003 | [10] -0.039 | ralimetinib -0.012 | [11] -0.103 | [12] -0.168 | [13] 0.006 | pinometostat -0.009 | [14] -0.03 | [15] 0.209

CD55 isoform 7 (UniProt P08174)
Chain of UniProt P08174 (P08174 whole entry, looked up): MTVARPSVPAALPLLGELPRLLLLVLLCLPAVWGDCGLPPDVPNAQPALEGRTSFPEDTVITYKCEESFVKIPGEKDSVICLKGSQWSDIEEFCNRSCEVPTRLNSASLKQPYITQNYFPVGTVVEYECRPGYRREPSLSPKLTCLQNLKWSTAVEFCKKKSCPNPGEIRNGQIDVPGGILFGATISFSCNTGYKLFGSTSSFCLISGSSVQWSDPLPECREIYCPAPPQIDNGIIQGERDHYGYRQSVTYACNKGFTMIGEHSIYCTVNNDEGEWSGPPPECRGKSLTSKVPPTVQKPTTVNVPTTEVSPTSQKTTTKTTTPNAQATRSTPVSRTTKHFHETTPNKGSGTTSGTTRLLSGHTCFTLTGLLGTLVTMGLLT
inactive: erlotinib -0.065 | [1] -0.002 | [2] -0.031 | [3] 0.036 | [4] -0.121 | [5] -0.015 | [6] 0.011 | [7] -0.062 | [8] -0.079 | [9] 0.008 | IRAK-1-4 Inhibitor I -0.043 | ibrutinib 0.071 | [10] -0.008 | ralimetinib 0.016 | [11] 0.037 | [12] 0.155 | [13] -0.012 | pinometostat 0.019 | [14] 0.02 | [15] -0.054

CSNK2A2 (UniProt P19784)
Chain of UniProt P19784 (P19784 whole entry, looked up): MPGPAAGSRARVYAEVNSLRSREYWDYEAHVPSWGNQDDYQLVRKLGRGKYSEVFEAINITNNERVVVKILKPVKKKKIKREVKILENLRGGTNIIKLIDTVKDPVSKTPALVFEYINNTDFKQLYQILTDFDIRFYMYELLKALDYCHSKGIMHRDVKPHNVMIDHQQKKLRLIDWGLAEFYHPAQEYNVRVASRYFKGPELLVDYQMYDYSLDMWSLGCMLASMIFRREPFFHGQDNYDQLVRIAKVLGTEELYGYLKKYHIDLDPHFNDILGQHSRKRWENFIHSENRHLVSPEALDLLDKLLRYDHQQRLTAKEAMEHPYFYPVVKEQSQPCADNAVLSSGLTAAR
active: [4] 0.22 | [5] 0.591 | [10] 0.585 | [15] 0.235
inactive: erlotinib -0.053 | [1] -0.08 | [2] 0.046 | [3] -0.006 | [6] -0.038 | [7] 0.185 | [8] 0.034 | [9] -0.047 | IRAK-1-4 Inhibitor I 0.033 | ibrutinib 0.006 | ralimetinib 0.001 | [11] -0.065 | [12] 0.026 | [13] -0.029 | pinometostat 0.149 | [14] 0.009

CDK5RAP1 (UniProt Q96SZ6)
inactive: erlotinib 0.076 | [2] 0.046 | [3] -0.025 | [4] 0.134 | [5] -0.03 | [6] 0.069 | [7] 0.078 | [8] 0.072 | [9] -0.029 | IRAK-1-4 Inhibitor I -0.067 | ibrutinib 0.018 | [10] 0.111 | ralimetinib -0.057 | [11] -0.055 | [12] -0.066 | [13] -0.015 | pinometostat 0.025 | [14] -0.038 | [15] 0.099
active: [1] -0.555

CD63 (UniProt P08962)
inactive: erlotinib 0.01 | [1] 0.024 | [2] -0.045 | [3] -0.089 | [4] -0.027 | [5] 0.069 | [6] 0.009 | [7] 0.002 | [8] 0.004 | [9] 0.034 | IRAK-1-4 Inhibitor I 0.022 | ibrutinib 0.036 | [10] 0.032 | ralimetinib 0.047 | [11] 0.006 | [12] 0.081 | [13] 0.056 | pinometostat 0.007 | [14] 0.017 | [15] 0.003

CCNH (UniProt P51946)
active: [10] -0.24
inactive: erlotinib -0.022 | [1] 0.021 | [2] 0.034 | [3] -0.016 | [4] -0.045 | [5] 0.031 | [6] 0.022 | [7] -0.004 | [8] -0.011 | [9] -0.015 | IRAK-1-4 Inhibitor I -0.01 | ibrutinib -0.04 | ralimetinib -0.04 | [11] -0.009 | [12] 0.084 | [13] -0.053 | pinometostat 0.022 | [14] 0.045 | [15] -0.01

C4A (UniProt P0C0L4)
Chain of UniProt P0C0L4 (P0C0L4 whole entry, looked up): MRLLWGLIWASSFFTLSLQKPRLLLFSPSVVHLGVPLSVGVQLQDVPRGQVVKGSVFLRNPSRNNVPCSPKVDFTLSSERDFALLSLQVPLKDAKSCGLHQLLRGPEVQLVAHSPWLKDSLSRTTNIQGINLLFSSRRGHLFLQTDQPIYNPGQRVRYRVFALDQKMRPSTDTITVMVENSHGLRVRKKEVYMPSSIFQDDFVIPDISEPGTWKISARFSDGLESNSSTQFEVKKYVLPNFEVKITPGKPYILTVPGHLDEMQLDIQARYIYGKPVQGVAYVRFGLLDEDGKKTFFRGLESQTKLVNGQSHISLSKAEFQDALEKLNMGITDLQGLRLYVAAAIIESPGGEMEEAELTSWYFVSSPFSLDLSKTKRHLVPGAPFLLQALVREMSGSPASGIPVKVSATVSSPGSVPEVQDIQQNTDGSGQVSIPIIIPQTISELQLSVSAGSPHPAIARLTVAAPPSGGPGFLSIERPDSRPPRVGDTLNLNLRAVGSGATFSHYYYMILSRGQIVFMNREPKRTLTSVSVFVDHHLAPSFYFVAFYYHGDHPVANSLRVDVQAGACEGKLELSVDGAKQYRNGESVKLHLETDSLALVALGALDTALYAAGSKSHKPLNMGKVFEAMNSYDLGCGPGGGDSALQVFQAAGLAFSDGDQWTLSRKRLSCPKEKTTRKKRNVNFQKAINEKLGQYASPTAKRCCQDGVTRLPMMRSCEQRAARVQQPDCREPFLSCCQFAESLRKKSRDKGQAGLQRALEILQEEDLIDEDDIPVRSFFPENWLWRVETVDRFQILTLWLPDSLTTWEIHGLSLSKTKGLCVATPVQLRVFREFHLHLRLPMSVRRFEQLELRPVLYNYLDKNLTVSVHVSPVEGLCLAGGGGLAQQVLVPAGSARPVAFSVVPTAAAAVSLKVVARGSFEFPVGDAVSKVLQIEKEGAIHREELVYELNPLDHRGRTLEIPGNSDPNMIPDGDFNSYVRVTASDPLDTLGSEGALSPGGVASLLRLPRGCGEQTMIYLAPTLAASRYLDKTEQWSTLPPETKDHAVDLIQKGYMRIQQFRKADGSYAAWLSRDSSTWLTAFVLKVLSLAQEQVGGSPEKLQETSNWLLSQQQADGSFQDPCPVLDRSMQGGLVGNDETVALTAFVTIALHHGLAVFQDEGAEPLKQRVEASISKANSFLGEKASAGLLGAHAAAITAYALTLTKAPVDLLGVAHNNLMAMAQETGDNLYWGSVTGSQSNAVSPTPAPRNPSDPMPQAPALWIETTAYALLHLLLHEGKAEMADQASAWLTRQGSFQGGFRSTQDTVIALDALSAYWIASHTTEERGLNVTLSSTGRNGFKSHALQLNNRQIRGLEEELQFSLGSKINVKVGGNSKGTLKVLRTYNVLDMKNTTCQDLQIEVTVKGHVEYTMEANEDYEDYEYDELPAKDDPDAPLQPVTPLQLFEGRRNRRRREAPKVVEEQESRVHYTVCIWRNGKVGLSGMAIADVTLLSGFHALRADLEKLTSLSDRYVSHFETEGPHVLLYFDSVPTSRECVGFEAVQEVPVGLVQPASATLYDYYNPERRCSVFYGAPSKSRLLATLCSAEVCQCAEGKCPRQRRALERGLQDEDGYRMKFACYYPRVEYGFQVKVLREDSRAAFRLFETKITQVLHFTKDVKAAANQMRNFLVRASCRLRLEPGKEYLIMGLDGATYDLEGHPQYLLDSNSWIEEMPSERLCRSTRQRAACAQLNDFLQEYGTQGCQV
inactive: erlotinib -0.117 | [1] -0.05 | [2] 0.024 | [3] 0.078 | [4] 0.12 | [5] -0.032 | [6] 0.002 | [7] -0.132 | [8] 0.072 | [9] 0.104 | IRAK-1-4 Inhibitor I 0.017 | ibrutinib 0.08 | [10] -0.01 | ralimetinib -0.083 | [11] 0.226 | [12] 0.111 | [13] 0.01 | pinometostat -0.11 | [14] 0.086 | [15] -0.192

CNOT7 (UniProt Q9UIV1)
Chain of UniProt Q9UIV1 (Q9UIV1 whole entry, looked up): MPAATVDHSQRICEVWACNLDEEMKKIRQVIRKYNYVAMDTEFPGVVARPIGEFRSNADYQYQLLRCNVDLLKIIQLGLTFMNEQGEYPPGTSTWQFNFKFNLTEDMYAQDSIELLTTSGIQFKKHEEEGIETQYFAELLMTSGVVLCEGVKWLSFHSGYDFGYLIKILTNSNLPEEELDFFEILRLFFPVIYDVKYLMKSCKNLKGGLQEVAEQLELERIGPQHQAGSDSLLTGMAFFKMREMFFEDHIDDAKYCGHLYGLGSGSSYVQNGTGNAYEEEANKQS
inactive: erlotinib 0.025 | [1] -0.002 | [2] -0.059 | [3] 0.018 | [4] 0.194 | [5] -0.044 | [6] 0.128 | [7] 0.048 | [8] -0.003 | [9] 0.016 | IRAK-1-4 Inhibitor I -0.039 | ibrutinib 0.022 | [10] -0.013 | ralimetinib -0.016 | [11] -0.021 | [12] -0.002 | [13] 0.079 | pinometostat 0.066 | [14] -0.039 | [15] 0.033

CD81 (UniProt P60033)
inactive: erlotinib -0.065 | [1] 0.033 | [2] 0.059 | [3] 0.039 | [4] -0.065 | [5] 0.059 | [6] 0.013 | [7] -0.043 | [8] 0.098 | [9] 0.206 | IRAK-1-4 Inhibitor I 0.027 | ibrutinib 0.007 | [10] -0.026 | ralimetinib -0.045 | [11] -0.018 | [12] 0.33 | [13] -0.122 | pinometostat -0.05 | [14] 0.004 | [15] -0.01

CBR1 (UniProt P16152)
Chain of UniProt P16152 (P16152 whole entry, looked up): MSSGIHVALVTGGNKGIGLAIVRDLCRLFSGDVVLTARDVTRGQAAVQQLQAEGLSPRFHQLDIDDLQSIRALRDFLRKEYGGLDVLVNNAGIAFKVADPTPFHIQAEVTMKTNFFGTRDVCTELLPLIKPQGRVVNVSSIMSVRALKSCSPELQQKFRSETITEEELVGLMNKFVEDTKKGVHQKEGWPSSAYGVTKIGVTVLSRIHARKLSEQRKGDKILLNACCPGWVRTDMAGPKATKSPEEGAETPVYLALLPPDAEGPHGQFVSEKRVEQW
inactive: erlotinib 0.011 | [1] 0.066 | [2] 0.115 | [3] 0.008 | [4] -0.009 | [5] 0.028 | [6] 0.186 | [7] -0.038 | [8] -0.027 | [9] 0.057 | IRAK-1-4 Inhibitor I 0.023 | ibrutinib 0.009 | [10] 0.031 | ralimetinib 0.097 | [11] -0.007 | [12] 0.061 | [13] -0.088 | pinometostat -0.035 | [14] -0.009 | [15] 0.028

COQ7 (UniProt Q99807)
Chain of UniProt Q99807 (Q99807 whole entry, looked up): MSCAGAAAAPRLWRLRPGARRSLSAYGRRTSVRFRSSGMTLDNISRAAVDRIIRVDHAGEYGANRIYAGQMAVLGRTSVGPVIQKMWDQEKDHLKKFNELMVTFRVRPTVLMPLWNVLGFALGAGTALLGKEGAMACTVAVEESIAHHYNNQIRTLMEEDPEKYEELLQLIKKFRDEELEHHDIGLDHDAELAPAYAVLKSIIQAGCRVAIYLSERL
inactive: erlotinib 0.082 | [1] -0.014 | [2] 0.075 | [3] 0.023 | [4] -0.005 | [5] 0.068 | [6] -0.024 | [7] -0.009 | [8] 0.02 | [9] 0.052 | IRAK-1-4 Inhibitor I 0.08 | ibrutinib 0.021 | [10] -0.064 | ralimetinib -0.03 | [11] 0.01 | [12] -0.034 | [13] 0 | pinometostat -0.016 | [14] -0.018 | [15] -0.035

COX5B (UniProt P10606)
Chain of UniProt P10606 (P10606 whole entry, looked up): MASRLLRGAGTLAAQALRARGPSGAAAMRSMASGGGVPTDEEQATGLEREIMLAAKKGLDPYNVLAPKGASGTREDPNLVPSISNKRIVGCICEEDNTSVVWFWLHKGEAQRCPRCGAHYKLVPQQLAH
inactive: erlotinib -0.068 | [1] 0.062 | [2] 0.16 | [3] -0.041 | [4] 0.032 | [5] 0.03 | [6] 0.114 | [7] -0.023 | [8] -0.067 | [9] -0.003 | IRAK-1-4 Inhibitor I 0.008 | ibrutinib -0.012 | [10] -0.079 | ralimetinib 0 | [11] 0.106 | [13] -0.082 | pinometostat -0.071 | [14] 0.003 | [15] 0.204
active: [12] 0.428

CEPT1 (UniProt Q9Y6K0)
Chain of UniProt Q9Y6K0 (Q9Y6K0 whole entry, looked up): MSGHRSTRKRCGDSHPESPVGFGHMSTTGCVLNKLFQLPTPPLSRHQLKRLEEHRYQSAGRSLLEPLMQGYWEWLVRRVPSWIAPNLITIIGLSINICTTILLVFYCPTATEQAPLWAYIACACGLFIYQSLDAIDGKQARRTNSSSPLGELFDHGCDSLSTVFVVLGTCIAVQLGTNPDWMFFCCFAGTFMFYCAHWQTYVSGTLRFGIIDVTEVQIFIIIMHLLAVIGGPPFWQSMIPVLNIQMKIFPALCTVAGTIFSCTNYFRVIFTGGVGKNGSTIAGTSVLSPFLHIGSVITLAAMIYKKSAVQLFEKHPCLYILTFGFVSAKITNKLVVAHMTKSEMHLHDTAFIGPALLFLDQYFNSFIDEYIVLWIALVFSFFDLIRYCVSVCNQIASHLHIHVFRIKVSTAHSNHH
inactive: erlotinib 0.099 | [1] 0.034 | [2] 0.016 | [3] 0.107 | [4] 0.037 | [5] 0.047 | [6] 0.011 | [7] 0.071 | [8] 0.007 | [9] -0.074 | IRAK-1-4 Inhibitor I 0.035 | ibrutinib -0.014 | [10] 0.072 | ralimetinib -0.026 | [11] 0.073 | [13] -0.118 | pinometostat -0.016 | [14] 0.023 | [15] 0.118
active: [12] -0.466

CIT isoform 4 (UniProt O14578)
inactive: erlotinib -0.015 | [1] 0.045 | [2] -0.044 | [3] 0 | [4] -0.176 | [5] 0.13 | [6] -0.027 | [7] -0.002 | [8] -0.037 | [9] 0.021 | IRAK-1-4 Inhibitor I -0.013 | ibrutinib -0.057 | ralimetinib -0.008 | [11] -0.077 | [12] -0.021 | [13] 0.045 | pinometostat -0.005 | [14] 0.045 | [15] 0.118
active: [10] -0.462
